Data as given in PubChem BioAssay (EPA / NIEHS).
The source made the active and inactive calls. Rule for the calls: active = hit-call score of the fitted dose curve at least 0.9, where 1 is the maximum; inactive = score below 0.9.

Key:
[1] = read-out: Vascular cell adhesion molecule 1 (VCAM1), VCAM1 (gene 7412); test: BSK_CASM3C_VCAM1: BioMAP Diversity Plus: CASM3C Assay for Vascular cell adhesion molecule 1 (VCAM1) Biomarker Activity (AID 2283055); conditions: primary human coronary artery smooth muscle cells; actives raise or lower the signal;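 note: VCAM-1 protein level quantified by ELISA on the cells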
[2] = read-out: Collagen III, COL3A1 (gene 1281); test: BSK_hDFCGF_CollagenIII: BioMAP Diversity Plus: hDFCGF Assay for Collagen III Biomarker Activity (AID 2283056); conditions: primary human foreskin fibroblasts; actives raise or lower the signal
How it was run: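 hDFCGF primary human dermal fibroblasts; 24 h chemical exposure; collagen III by ELISA; bidirectional curve fit vs DMSO baseline (gain or loss of signal).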

[3] = read-out: Epidermal growth factor receptor (EGFR), EGFR (gene 1956); test: BSK_hDFCGF_EGFR: BioMAP Diversity Plus: hDFCGF Assay for Epidermal growth factor receptor (EGFR) Biomarker Activity (AID 2283057); conditions: primary human foreskin fibroblasts; actives raise or lower the signal
How it was run: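 Cell-based multiplexed assay in primary human foreskin fibroblasts. EGFR is read by ELISA 24 h after treatment and compared with DMSO controls.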

[4] = read-out: Interleukin-8 (IL8), CXCL8 (gene 3576); test: BSK_hDFCGF_IL8: BioMAP Diversity Plus: hDFCGF Assay for Interleukin-8 (IL8) Biomarker Activity (AID 2283058); conditions: primary human foreskin fibroblasts; actives raise or lower the signal
How it was run: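 ELISA read-out of IL-8 from primary human foreskin fibroblast cultures taken 24 h after dosing; values are bidirectional fits relative to DMSO vehicle.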

[5] = BSK_hDFCGF_Proliferation: Cell Proliferation Assessment in the BioMAP Diversity Plus: hDFCGF Assay (AID 2283059); conditions: primary human foreskin fibroblasts;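 note: curves fitted for both rise and fall of signal versus DMSO baseline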
How it was run: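 Primary human foreskin fibroblasts, sub-confluent; […]; 10% TCA fix, 0.1% SRB stain, A560 total protein. Gain/loss fitted bidirectionally vs DMSO control.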

[6] = read-out: Macrophage colony-stimulating factor (MCSF), CSF1 (gene 1435); test: BSK_hDFCGF_MCSF: BioMAP Diversity Plus: hDFCGF Assay for Macrophage colony-stimulating factor (MCSF) Biomarker Activity (AID 2283060); conditions: primary human foreskin fibroblasts; actives raise or lower the signal
How it was run: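 ELISA read-out of M-CSF in human dermal foreskin fibroblast cultures, 24 h after chemical dosing; gain or loss of signal fitted bidirectionally relative to DMSO baseline.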

[7] = BSK_hDFCGF_SRB: Viability Assessment in the BioMAP Diversity Plus: hDFCGF Assay (AID 2283061); conditions: primary human foreskin fibroblasts;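 note: cells exposed to compound for 24 h before the read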
How it was run: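 Primary human foreskin fibroblasts; 24 h post-dose; fixed 10% TCA, stained 0.1% SRB, A560 read; total protein as overt cytotoxicity measure; curves fit bidirectionally vs DMSO control.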

[8] = read-out: TIMP metallopeptidase inhibitor 1 (TIMP1), TIMP1 (gene 7076); test: BSK_hDFCGF_TIMP1: BioMAP Diversity Plus: hDFCGF Assay for TIMP metallopeptidase inhibitor 1 (TIMP1) Biomarker Activity (AID 2283062); conditions: primary human foreskin fibroblasts; actives raise or lower the signal
How it was run: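 ELISA readout of TIMP-1 from human dermal foreskin fibroblast cultures 24 h post-dosing. Curves were fitted in both directions against DMSO baseline, with SRB total-protein staining in parallel cultures as a cytotoxicity check.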

[9] = read-out: Monokine induced gamma interferon (MIG), CXCL9 (gene 4283); test: BSK_hDFCGF_MIG: BioMAP Diversity Plus: hDFCGF Assay for Monokine induced gamma interferon (MIG) Biomarker Activity (AID 2283063); conditions: primary human foreskin fibroblasts; actives raise or lower the signal
How it was run: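 Fibroblasts (human foreskin, primary) dosed, 24 h, MIG by ELISA; fit bidirectional vs DMSO.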

[10] = read-out: Matrix Metallopeptidase 1 (MMP1), MMP1 (gene 4312); test: BSK_hDFCGF_MMP1: BioMAP Diversity Plus: hDFCGF Assay for Matrix Metallopeptidase 1 (MMP1) Biomarker Activity (AID 2283064); conditions: primary human foreskin fibroblasts; actives raise or lower the signal
How it was run: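 ELISA read-out of MMP1 from human foreskin fibroblasts (primary skin cells), 24 h post-dose. Gain or loss of signal was fitted bidirectionally versus DMSO negative control; cytotoxicity was checked by SRB in parallel cultures.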

Measured: AC50

CCn1nc(Cc2ccccc2)cc1C1CCN(C[C@H]2C[C@H](N(C)[C@@H](C(=O)O)C(C)C)C[C@@H]2c2cccc(F)c2)CC1
active: [5] 12.9 µM
inactive: all other assays above

C1=CCCC=CCCC=CCC1
inactive: all assays above

CC[C@H]1OC(=O)[C@H](C)[C@@H](O[C@H]2C[C@@](C)(OC)[C@@H](O)[C@H](C)O2)[C@H](C)[C@@H](O[C@@H]2O[C@H](C)C[C@H](N(C)C)[C@H]2O)[C@](C)(O)C[C@@H](C)C(=O)[C@H](C)[C@@H](O)[C@]1(C)O
inactive: all assays above

COC(=O)c1c(Cl)c(Cl)c(C(=O)OC)c(Cl)c1Cl
inactive: all assays above

O=C(O)CCN(C1(C(=O)NO)CCCC1)S(=O)(=O)c1ccc(Oc2ccc(F)cc2)cc1
inactive: all assays above

CNS(=O)(=O)c1cc(C(=O)N2CCC(CCN3C4CCC3CC(n3c(C)nc5ccccc53)C4)(c3cccc(F)c3)CC2)c(Cl)cc1F (stereo unspecified)
active: [1] 6.7 µM | [2] 20 µM | [5] 11.5 µM | [7] 24.8 µM
inactive: all other assays above

CN(C)c1ccc(N=NS(=O)(=O)O)cc1
active: [2] 4.35 µM | [5] 12.8 µM | [6] 9.62 µM
inactive: all other assays above

Cc1c(-c2cccnc2)c2ccccc2n1CCCCC(=O)O
inactive: all assays above

CCCCCCCCCCCCCCCO
active: [5] 20 µM
inactive: all other assays above

C=CCCCCCCCCC(=O)O
inactive: all assays above

CN(C)c1ccc(Cc2ccc(N(C)C)cc2)cc1
active: [5] 3 µM | [10] 20 µM
inactive: all other assays above

O=C1CCC(N2C(=O)c3ccccc3C2=O)C(=O)N1 (stereo unspecified)
inactive: all assays above

CCOc1cccc(-n2cc(C(=O)N3CCN(c4cc(C(=O)O)c5ccccc5c4)CC3)nc2-c2ccc(C)cc2)c1
active: [1] 19.2 µM | [2] 4.99 µM | [3] 5.21 µM | [4] 14.2 µM | [5] 10.2 µM | [6] 7.68 µM | [7] 6.49 µM | [8] 13.3 µM | [9] 26.3 µM | [10] 16.5 µM

C=CC(=C)CCC=C(C)C
inactive: all assays above

CC(C)=CCCC(C)=CC=O
active: [5] 28.1 µM
inactive: all other assays above

CC(O)CN(CCN(CC(C)O)CC(C)O)CC(C)O (stereo unspecified)
inactive: all assays above

CCOCCOCCOCCO
inactive: all assays above

CC(C)=CCCC(C)CCO (stereo unspecified)
active: [5] 26.4 µM
inactive: all other assays above

CC(C)(O)c1coc(S(=O)(=O)NC(=O)Nc2c3c(cc4c2CCC4)CCC3)c1
inactive: all assays above

CC(C)CCCCCCCOC(=O)CCCCC(=O)OCCCCCCCC(C)C
inactive: all assays above

Cn1c(=O)cc(Oc2ccc(F)cc2F)c2cnc(NCC(C)(C)O)nc21
active: [6] 0.691 µM | [10] 1.12 µM
inactive: all other assays above

On1ccccc1=S
active: [2] 1.41 µM | [4] 0.791 µM | [5] 0.148 µM | [6] 0.892 µM | [7] 1.74 µM | [8] 1.4 µM | [9] 0.204 µM | [10] 1.35 µM
inactive: [1] | [3]

COC(=O)CC(=O)OC
inactive: all assays above

CC[C@H]1CC[C@H](NCc2cc3c(cc2OC)[C@H]2C[C@H]2C(=O)N3C)[C@H](c2ccccc2)N1
active: [2] 1.57 µM | [5] 20 µM
inactive: all other assays above

Cn1c(=O)c2c(ncn2C)n(C)c1=O
not listed: [3]
inactive: all other assays above

CCOC(=O)COc1ccc2c(c1)CC(NCC(O)c1cccc(Cl)c1)CC2 (stereo unspecified)
active: [2] 30.6 µM | [3] 33.4 µM | [4] 32.1 µM | [5] 9.71 µM | [6] 14.6 µM | [7] 26.9 µM | [8] 28.8 µM | [9] 26.8 µM | [10] 33.9 µM
inactive: [1]

Cc1ccc(C)c(O)c1
inactive: all assays above

CCOC(=O)c1ccc(C2CCC(NC[C@H](O)COc3ccc(O)c(NS(C)(=O)=O)c3)CC2)cc1 (stereo partly specified)
active: [1] 18.7 µM | [2] 13.4 µM | [3] 6.27 µM | [4] 27.2 µM | [5] 1.75 µM | [6] 10.2 µM | [7] 5.64 µM | [8] 13.4 µM | [9] 24.7 µM | [10] 15.7 µM

CC/C(=C\C(=N/O)C(N)=O)C(C)[N+](=O)[O-] (stereo unspecified)
inactive: all assays above

CCc1cc(SCc2sc(-c3ccc(C(F)(F)F)cc3)nc2CN2CCN(c3ccc(OC)cc3)CC2)ccc1OCC(=O)O
active: [1] 33 µM | [2] 3.97 µM | [3] 1.94 µM | [4] 5.15 µM | [5] 1.68 µM | [6] 3.28 µM | [7] 2 µM | [8] 2.53 µM | [9] 3.38 µM | [10] 1.8 µM

O=C1OC(=O)C2C3C=CC(C3)C12 (stereo unspecified)
inactive: all assays above

CC(C)CC(C)(O)C#CC(C)(O)CC(C)C (stereo unspecified)
inactive: all assays above

CC(C)=CCC/C(C)=C\CO
active: [5] 0.171 µM
inactive: all other assays above

CC1(C)C(=O)N(Br)C(=O)N1Br
inactive: all assays above

CCCCCCc1ccc(O)cc1O
inactive: [1]
active: [2] 17.5 µM | [3] 20 µM | [5] 19 µM | [6] 28.1 µM | [7] 31.2 µM | [8] 33.2 µM | [9] 33.6 µM | [10] 37.9 µM

CC[C@H](C)C(=O)O[C@H]1C[C@@H](C)C=C2C=C[C@H](C)[C@H](CC[C@@H]3C[C@@H](O)CC(=O)O3)[C@H]21
active: [2] 29.8 µM | [4] 33.8 µM | [5] 13.5 µM | [6] 27.6 µM | [7] 32.2 µM | [8] 29.9 µM | [9] 36.3 µM | [10] 36.6 µM
inactive: [1]

C[C@](N)(Cc1ccc(O)c(O)c1)C(=O)O
active: [5] 12.5 µM | [6] 26.6 µM | [9] 20 µM
inactive: all other assays above

CCN(C(=O)c1cc(C)cc(OC[C@H](C)Nc2ccncc2)c1)C(C)C
inactive: all assays above

Nc1cccc(N)c1
active: [5] 0.148 µM
inactive: all other assays above

CC(=O)OC[C@H]1O[C@@](COC(C)=O)(O[C@H]2O[C@H](COC(C)=O)[C@@H](OC(C)=O)[C@H](OC(C)=O)[C@H]2OC(C)=O)[C@@H](OC(C)=O)[C@@H]1OC(C)=O
inactive: all assays above

CC(C)c1cccc(C(C)C)c1N1C(=O)c2ccc(O)cc2C1=O
active: [1] 16.9 µM | [5] 9.91 µM | [6] 14.7 µM | [7] 14.9 µM | [8] 5.39 µM | [9] 31.9 µM
inactive: [2] | [3] | [4] | [10]

O=C(OC[C@H]1O[C@@H](OC(=O)c2cc(O)c(O)c(OC(=O)c3cc(O)c(O)c(O)c3)c2)[C@H](OC(=O)c2cc(O)c(O)c(OC(=O)c3cc(O)c(O)c(O)c3)c2)[C@@H](OC(=O)c2cc(O)c(O)c(OC(=O)c3cc(O)c(O)c(O)c3)c2)[C@@H]1OC(=O)c1cc(O)c(O)c(OC(=O)c2cc(O)c(O)c(O)c2)c1)c1cc(O)c(O)c(OC(=O)c2cc(O)c(O)c(O)c2)c1
active: [5] 3.77 µM | [6] 1.21 µM | [9] 2.12 µM | [10] 1.86 µM
not listed: [2]
inactive: all other assays above
